A selection: hits, their analogues and other compounds. The true share with any hit is near 13%.
USP8 inh: human USP8 deubiquitinase inhibition; purified USP8, Ub-rhodamine cleavage fluorescence, 30 min; inhibition, % at 20 µM; 4.2% of 47,000 active; AID 1645853
USP10 block: human USP10 deubiquitinase inhibition; purified USP10, Ub-rhodamine fluorescence, 60 min; inhibition, % at 20 µM; 1.1% of 47,000 active; AID 1645856
Target sequence (Q14694 whole entry, looked up): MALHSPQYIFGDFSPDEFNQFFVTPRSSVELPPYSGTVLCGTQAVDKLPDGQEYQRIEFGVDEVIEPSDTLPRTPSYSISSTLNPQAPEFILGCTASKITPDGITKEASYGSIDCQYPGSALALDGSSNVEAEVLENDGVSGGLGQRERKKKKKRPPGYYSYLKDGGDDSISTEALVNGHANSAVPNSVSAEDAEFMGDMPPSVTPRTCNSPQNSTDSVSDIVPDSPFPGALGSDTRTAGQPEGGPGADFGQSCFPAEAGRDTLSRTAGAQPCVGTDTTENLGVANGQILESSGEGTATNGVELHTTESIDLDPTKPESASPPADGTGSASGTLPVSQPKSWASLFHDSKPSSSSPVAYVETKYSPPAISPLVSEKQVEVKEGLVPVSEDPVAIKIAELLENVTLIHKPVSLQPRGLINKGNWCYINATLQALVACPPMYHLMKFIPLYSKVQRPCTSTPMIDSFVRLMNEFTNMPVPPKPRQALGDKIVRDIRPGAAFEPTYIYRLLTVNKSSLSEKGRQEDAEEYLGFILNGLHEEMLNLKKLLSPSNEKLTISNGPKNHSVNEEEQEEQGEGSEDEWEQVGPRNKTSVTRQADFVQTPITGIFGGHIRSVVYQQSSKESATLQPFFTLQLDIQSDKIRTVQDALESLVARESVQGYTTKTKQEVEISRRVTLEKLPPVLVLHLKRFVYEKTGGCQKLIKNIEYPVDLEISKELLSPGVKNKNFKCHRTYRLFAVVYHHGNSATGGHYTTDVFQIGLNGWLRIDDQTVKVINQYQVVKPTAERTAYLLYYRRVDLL
USP30 inh: inhibitors of human USP30 deubiquitinase; Q70CQ3; purified USP30, Ub-rhodamine cleavage fluorescence; inhibition, % at 25 µM; 5.3% of 47,000 active; AID 1645860
USP28 inh: blocks human USP28 ubiquitin-rhodamine cleavage. Q96RU2. purified USP28, Ub-rhodamine cleavage fluorescence, 30 min. inhibition, % at 25 µM. 3% of 47,000 active. AID 1645857
USP17 block: human USP17-like deubiquitinase inhibition; A8MUK1; purified USP17, Ub-rhodamine cleavage fluorescence, 3 h; inhibition, % at 50 µM; 6.5% of 47,000 active; AID 1645855
Each line names hits and unclear results; the compound was inactive in the other large screens. Rule as the data show it: active = inhibition above about 30%; inactive = the rest.

Cc1cc(-c2cnc(N3CCCC3)nc2C2CCN(c3nccc(C)n3)CC2)on1	none
COc1ccc(C(=O)CSc2nnc(-c3cccnc3)n2-c2ccccc2)cc1	USP30 inh 52, USP17 block 42
Cc1ccc(NC(=O)Cn2cnc(S(=O)(=O)N3CCOCC3)c2)cc1F	none (no result: USP17 block)
Cc1ccc(NC(=O)COc2cccc3c(=O)n(C)ccc23)c(C)c1	none
CC(=O)Nc1ccc(C(=O)COc2ncnc3c2cnn3-c2ccccc2)cc1	none
O=C(NC1CCCCC1)C(c1ccc(O)cc1)N(C(=O)C1COc2ccccc2O1)c1ccc(F)cc1 (stereo unspecified)	none
COc1ccc(NC(=O)Nc2ccc(F)c(-c3nnc(-c4ccccc4)o3)c2)c(OC)c1	USP30 inh 39.6
CCN(CC)c1cc(C)c2cc(NC(=O)c3ccncc3)ccc2n1	USP28 inh 71
N#Cc1ccc(C(=O)NC2CC(=O)N(C3CCCC3)C2)cc1 (stereo unspecified)	none
Cn1cc(NC(=O)Nc2cccc(C(F)(F)F)c2)c2ccccc2c1=O	USP8 inh 97, USP10 block 68, USP30 inh 78, USP28 inh 61, USP17 block 98
CC(=O)c1ccc(N2CCN(C(=O)Cn3c(=O)[nH]c4ccccc4c3=O)CC2)cc1	USP17 block 42 (no result: USP30 inh, USP28 inh)
Cc1sc2nc(C3CC3)n(C3CCN(C(=O)C4CC4)CC3)c(=O)c2c1C	USP30 inh 32.7
Cc1ccc2c(c1)CCCN2C(=O)c1cn(Cc2ccccc2)nc1-c1cccnc1	USP8 inh 53
Cc1ccc(NC(=O)c2ccn(COc3ccc(F)cc3)n2)nc1	USP17 block 60
O=C(c1ccccc1Cl)N1CCC(c2nnc(C3CC3)s2)CC1	none
Cc1sc(-c2ccc(Cl)nc2)nc1OC(=O)c1ccc(F)cc1F	USP30 inh 44.5, USP17 block 53.3
Nc1c(-c2ccncc2)nsc1C(=O)N1CCc2ccccc2C1	none
Cc1ccc(-n2ncc3c2ncn2nc(C(C)(C)C)nc32)cc1C	none
O=C(Nc1cc(F)ccc1F)c1cc(-c2cccnc2)n[nH]1	USP17 block 56.7 (no result: USP30 inh, USP28 inh)
COC(=O)c1ccc(C2CC(=O)Nc3c2sc(C(=O)O)c3-c2ccc(OC)cc2)cc1 (stereo unspecified)	USP30 inh 34
Cc1ccc(NC(=O)N2CC(c3nc(-c4cnccn4)no3)C2)cc1	none
Cc1cc2cc(CCNC(=O)/C=C\c3ccccc3)c(=O)[nH]c2cc1C	none
COc1cc2oc(C)cc(=O)c2c(O)c1CO	none
Cc1cc(C(=O)N2CC[C@@H]3CN(Cc4ccc(Cl)cc4)S(=O)(=O)[C@@H]3CC2)no1	none
CC(C)C(NC(=O)COc1ccccc1)C(=O)N1CCc2[nH]c3ccccc3c2C1 (stereo unspecified)	USP8 inh 63
C[C@@H]1C(=O)N2CCN(S(=O)(=O)c3ccc(Cl)cc3)C[C@H]2C(=O)N1C	none (no result: USP30 inh, USP28 inh)
O=C(CN1CCOCC1)Nc1ccc(NC(=O)c2cccc(F)c2)cc1	none
COc1ccc(-c2ccc(CC3CN(C(=O)c4cccc(OC)c4)CCNC3=O)cc2)cc1 (stereo unspecified)	none
Cc1nc(CCNC(=O)C(C)Oc2cccc(C)c2C)cs1 (stereo unspecified)	none
CC(NC(=O)c1ccccc1)c1nc2ccccc2n1CC(=O)Nc1ccc2c(c1)OCO2 (stereo unspecified)	USP8 inh 74.0, USP10 block 56.3, USP30 inh 49.0, USP17 block 53.8
O=C(NCCc1nc2ccccc2n1Cc1ccccc1F)c1ccc(Cl)cc1	USP10 block 30.4
Cc1c(CN2C[C@H]3NC(=O)c4ccccc4C(=O)[C@@]3(C)C2)oc2ccccc12	none
COc1ccc(C2CC(=O)N(Cc3ccccc3F)c3ccccc3S2(=O)=O)cc1OC (stereo unspecified)	USP8 inh 33, USP17 block 36
O=C(NCC1CC1)c1cc2c(nc1NCC1CC1)CCNCC2	none
CC12NC(=O)C(CC13C(=O)Nc1ccccc13)n1c2nc2ccccc2c1=O (stereo unspecified)	none
CCCCN(C)C(=O)Cn1c(C2CC(=O)N(Cc3ccc(F)cc3)C2)nc2ccccc21 (stereo unspecified)	USP17 block 48
O=C(c1cccnc1)N1CCC2(CC1)COc1ccccc1S(=O)(=O)N(CC1CC1)C2	none
Cc1ccc(S(=O)(=O)N2CCC(C(=O)Nc3nnc(C)o3)CC2)c(C)c1	USP30 inh 37.4
O=C(Nc1ccc(F)cc1F)c1ccc(-n2nnc3cccnc32)cc1	none
COc1cnc(CSc2ccccc2)cc1OCC(=O)Nc1ccc(F)cc1	USP30 inh 43
CC(=O)N[C@H]1C[C@H]2CN(Cc3ccccc3)Cc3ccccc3CN2C1	none
COCc1cc(=O)n(Cc2ccccc2)c(N2CCCC2)n1	none (no result: USP17 block)
COc1ccc(NC(=O)COc2cc(CSc3ccccc3)ncc2OC)cc1	USP30 inh 43, USP17 block 61
O=C(c1c2c(-c3ccncc3)ncnc2n2ccccc12)N1CCOCC1	USP8 inh 33.0
CCOc1ccc(NC(=O)c2nc3c(=O)[nH]c4cc(C)ccc4n3n2)cc1	USP17 block 53.5
COc1ccc(CC(=O)Nc2cc(F)c3nc(N4CCOCC4)ccc3c2)cc1	USP8 inh 48.8
O=C(CSc1nc2c(cnn2-c2ccccc2)c(=O)[nH]1)Nc1ccc(Cl)cc1F	USP8 inh 80, USP30 inh 30
O=C(CN(c1cc(C(F)(F)F)ccc1Cl)S(=O)(=O)c1ccccc1)NCc1ccco1	USP8 inh 32
Cc1ccc(-c2nc3c(c(SCC(=O)NCc4ccco4)n2)COC(C)(C)C3)cc1	USP17 block 41.3
Cn1cncc1CN1CCC2(CC1)CN(c1cccnc1)c1ccccc12	none
O=C1NC2(CCc3ccccc31)CCN(Cc1ccccc1)C2 (stereo unspecified)	none
c1ccc(Cn2ncc3c(SCc4nc5ccccc5[nH]4)ncnc32)cc1	USP30 inh 47
COc1ccc(CCC(=O)Nc2ccc3nc(N4CCN(c5ncccn5)CC4)cc(C)c3c2)cc1	USP8 inh 36, USP30 inh 30
Cc1cnnn1-c1ccc(C(=O)Nc2ccccc2Cl)cc1	none (no result: USP30 inh, USP28 inh)
Cc1ccc(S(=O)(=O)N[C@@H](C(=O)N2CCC(C(=O)N[C@@H](Cc3ccccc3)C(=O)O)CC2)C(C)C)cc1	none
CN(C)CC(=O)N1CC2(CCN(C(=O)Nc3ccccc3)C2)C1	none
O=C(COc1ccc2ccccc2c1)NCc1nnnn1-c1ccc(F)c(F)c1	USP17 block 47.6
Cn1nc(-c2ccccc2)c2cc(C(=O)N3CCOCC3)sc21	none
